Measured values: PubChem BioAssay
Records with an inconclusive call do not appear. The source made the active and inactive calls. Rule as the data show it, unless noted: active = inhibition above about 30%; inactive = the rest.

Columns and labels:
[1] = Her2 expression decrease, cell viability multiplex – SKBR3 breast tumor cells, AlphaScreen, ATP viability, primary screen (AID 461;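 active = Her2 level under about 52% in both replicate screens, with viability over 70% of control, limit read from the data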;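 as to Her2 level: lower value means less Her2 protein in the cells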;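 as to viability: percent of carrier control wells set as 100% viability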); settings: SKBR3 Her2 protein level, 18-24 h, measured here: SKBR3 viability, ATP luminescence, at 10 µM
[2] = biological target: Receptor tyrosine-protein kinase erbB-2 (Homo sapiens) (UniProt P04626); experiment: as above; settings: 18-24 h, at 10 µM, stronger effect = lower value
[3] = reduced viability of SK-BR-3 breast cancer cells – cell-based, 24 h, human, pilot screen (AID 572;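 active = viability at or below 10% of carrier control in both of two separate runs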;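 also: compound exposure lasted between 18 and 24 h rather than exactly 24 h; 100% = carrier-treated control wells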); settings: SK-BR-3 viability, CellTiter-Glo luminescence, at 10 µM, stronger effect = lower value
[4] = HUVEC growth inhibition – cell-based, human, primary screen (AID 575;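 active = viability at or below 30% in both replicate assays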;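 also: 100% = median of untreated cell wells with 0.1% DMSO on each plate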); settings: HUVEC proliferation, CellTiter-Glo luminescence, 72 h; at 10 µM; stronger effect = lower value
[5] = H69AR cell proliferation blockers – human, duplicate replicates, primary screen (AID 580;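 active = viability at or under a set limit in both replicates, limit being median viability minus 3 SD, cut at about 48% in these data, passing the limit was not always enough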;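 also: 100% = mean luminescence of untreated wells and 0% = no signal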); settings: H69AR lung tumor cells viability, ATP luminescence, 72 h; at 10 µM; stronger effect = lower value
[6] = MRP1 drug-resistance reversers in H69AR cells – cell-based, doxorubicin co-treatment, pilot screen (AID 601;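 active = viability loss from added drug above about 55%, and viability with drug at most 40%, in both replicates, limit read from the data, passing the limit was not always enough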); settings: CellTiter-Glo, 72 h, at 10 µM; for differential viability (reversal): stronger effect = higher value
[7] = yeast transport mutant growth inhibition pilot in 384-well plates, post-Golgi transport modulator project (AID 636; in the data active = inhibition above about 31%); settings: absorbance 615 nm, about 18 h, stronger effect = higher value
[8] = growth suppression of yeast trafficking mutant, preliminary HTS, modulators of trafficking downstream of Golgi apparatus project, 1536-format plate, OD 615 nm (AID 637); settings: yeast transport mutant growth, absorbance 615 nm, 18 h; stronger effect = higher value
[9] = S. cerevisiae growth inhibition in permissive medium (OD615), pilot counter-assay for S. cerevisiae lifespan shortening project, permissive growth control (AID 705;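 active = growth inhibition above 25% in both replicates, a cutoff set 3 SD above the mean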); settings: OD615, 24 h, at 10 µM, stronger effect = higher value
[10] = S. cerevisiae growth inhibition in restrictive medium, OD615, pilot screen, restrictive growth control, yeast lifespan reduction project (AID 706;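 active = growth inhibition above a set limit, 3 SD over mean compound inhibition, in both replicates, cut at about 43% in these data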;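 also: modified DeaD lifespan yeast strain shifted to restrictive glucose medium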); settings: OD615, 48 h, at 10 µM, stronger effect = higher value
[11] = doxorubicin toxicity protection in MRP-1 cells – H69AR cells, CellTiter-Glo, duplicate, MRP-1 activator project, pilot screen (AID 807;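 active = viability increase at or above a cutoff of the median across tested compounds plus 3 SD, cut at about 8.5% in these data, passing the limit was not always enough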;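 also: compound pretreatment 18-22 h then 72 h combined with doxorubicin; 0% = doxorubicin alone and 100% = vehicle without doxorubicin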); settings: H69AR viability with doxorubicin, CellTiter-Glo luminescence; at 10 µM; stronger effect = higher value
[12] = viability of PTEN-null HCT116 cells – cell-based, HCT116 clonal line, CellTiter-Glo, pilot screen (AID 824;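 active = viability at or below 27.92% in each of two runs, the all-compound median minus 4 SD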;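 also: 0% = 20 µM Hyamine control and 100% = vehicle cell control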); settings: HCT116 PTEN-deleted viability, 60 h, at 10 µM, stronger effect = lower value
[13] = RAM pathway blockade in budding yeast – dse1pr::URA3 reporter, 5-FOA selection, pilot screen (AID 869;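 active = inhibition over a set limit, the all-compound mean plus 3 SD, in both replicate runs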;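 also: 0% = DMSO wells with no growth and 100% = 10 µM 1-NA-PP1 with full growth; RAM network block rescues cells from 5-FOA so hits raise OD615 growth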); settings: S. cerevisiae dse1pr::URA3 5-FOA growth, OD615, 2 d; at 10 µM; stronger effect = higher value; strain carries analog-sensitive mutant Cbk1 kinase
[14] = RAM signaling pathway blockade in yeast – S. cerevisiae, Pdr1DBD-CYC8 efflux-inhibited sensitized strain, primary screen (AID 1298;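 active = RAM network inhibition above 8.4% in each of two replicates, 3 SD over the compound average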;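 also: 0% = DMSO untreated cells without growth and 100% = 10 µM 1-NA-PP1 full growth; higher means more yeast growth rescued from 5-FOA killing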); settings: S. cerevisiae cbk1-as DSE1-URA3 strain, 5-FOA growth OD615, 2 d; at 50 µM; stronger effect = higher value
[15] = viability of HCT116 without oncogenic beta-catenin – human colon tumor cells, pilot screen (AID 823;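 active = cell viability at or below a set limit in both duplicate runs, the limit being the all-compound median minus 4 SD, cut at about 23% in these data, passing the limit was not always enough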;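 also: 0% = wells killed by 20 µM Hyamine and 100% = untreated DMSO cell wells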); settings: HCT116 beta-catenin knockout viability, CellTiter-Glo, 60 h; at 10 µM; stronger effect = lower value
[16] = H69AR cells + 2 uM doxorubicin, measured here: viability with 2 uM doxorubicin, stronger effect = lower value
[17] = H69AR cells, compound alone cytotoxicity

Receptor tyrosine-protein kinase erbB-2 (Homo sapiens), sequence (P04626 whole entry, looked up): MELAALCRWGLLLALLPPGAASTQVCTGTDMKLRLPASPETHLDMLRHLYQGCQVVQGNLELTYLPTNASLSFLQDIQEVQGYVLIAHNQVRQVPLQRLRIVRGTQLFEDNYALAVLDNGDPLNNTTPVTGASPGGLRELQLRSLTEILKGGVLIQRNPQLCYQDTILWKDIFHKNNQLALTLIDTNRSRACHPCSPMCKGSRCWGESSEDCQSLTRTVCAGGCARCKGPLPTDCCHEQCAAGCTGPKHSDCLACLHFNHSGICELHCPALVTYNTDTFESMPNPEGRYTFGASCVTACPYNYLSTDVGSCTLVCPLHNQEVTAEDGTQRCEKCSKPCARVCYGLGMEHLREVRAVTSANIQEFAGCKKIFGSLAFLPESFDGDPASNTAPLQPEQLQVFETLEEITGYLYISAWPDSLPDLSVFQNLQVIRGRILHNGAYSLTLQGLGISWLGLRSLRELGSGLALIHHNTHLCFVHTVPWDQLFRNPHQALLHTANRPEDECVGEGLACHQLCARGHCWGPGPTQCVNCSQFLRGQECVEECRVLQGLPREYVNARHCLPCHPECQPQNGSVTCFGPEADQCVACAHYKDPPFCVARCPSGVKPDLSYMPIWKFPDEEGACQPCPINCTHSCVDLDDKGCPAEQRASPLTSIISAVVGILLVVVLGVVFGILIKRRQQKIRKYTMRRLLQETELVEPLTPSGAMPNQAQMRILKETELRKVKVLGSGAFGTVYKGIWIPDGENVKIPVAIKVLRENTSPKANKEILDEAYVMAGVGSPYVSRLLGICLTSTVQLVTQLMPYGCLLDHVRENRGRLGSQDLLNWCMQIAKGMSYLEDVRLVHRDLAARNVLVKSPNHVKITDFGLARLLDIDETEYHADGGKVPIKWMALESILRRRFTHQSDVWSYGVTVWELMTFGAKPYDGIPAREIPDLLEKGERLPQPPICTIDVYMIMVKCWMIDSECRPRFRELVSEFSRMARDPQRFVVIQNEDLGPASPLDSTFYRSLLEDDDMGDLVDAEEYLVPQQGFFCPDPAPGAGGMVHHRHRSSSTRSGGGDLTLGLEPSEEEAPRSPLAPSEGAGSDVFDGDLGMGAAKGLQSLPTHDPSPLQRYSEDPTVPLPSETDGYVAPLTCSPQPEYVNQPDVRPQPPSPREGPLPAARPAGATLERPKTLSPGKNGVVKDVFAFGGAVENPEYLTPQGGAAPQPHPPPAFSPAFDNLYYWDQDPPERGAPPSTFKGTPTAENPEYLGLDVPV

Row | SMILES | viability [1] | Her2 level [2] | viability [3] | viability [4] | viability [5] | differential viability (reversal) ([6]; H69AR cells + 2 uM doxorubicin) | viability [6, 16] | viability [6, 17] | inhibition [7] | inhibition [8] | growth inhibition [9] | growth inhibition [10] | viability increase [11] | viability [12] | inhibition [13] | RAM network inhibition [14] | viability [15]
1 | COc1ccc(C2C(C(=O)N3CCCC3)c3cc(OC)c(OC)cc3C(=O)N2C)cc1 (stereo not given) | 88.5% | 85.5% (inactive) | 88.5% (inactive) | 94.3% (inactive) | 102% (inactive) | 0.95% (inactive) | 101% | 102% | -7.95% (inactive) | -0.63% (inactive) | -8.59% (inactive) | -0.445% (inactive) | -1.15% (inactive) | 92.8% (inactive) | 0.655% (inactive) | 5.28% (inactive) | 
2 | COc1ccc(C(C(=O)NC2CCCCC2)N2CCC3(CC2)OCCO3)cc1 (stereo not given) | 86% | 98% (inactive) | 86% (inactive) | 114% (inactive) | 100% (inactive) | 6.97% (inactive) | 93.5% | 100% | -7.81% (inactive) | 5.71% (inactive) | -7.27% (inactive) | -6.88% (inactive) | -2.42% (inactive) | 88.8% (inactive) | 2.62% (inactive) | 2.77% (inactive) | 
3 | CSc1ccccc1NC(=O)C1CCCO1 (stereo not given) | 97.5% | 110% (inactive) | 97.5% (inactive) | 102% (inactive) | 93.9% (inactive) | -0.325% (inactive) | 94.2% | 93.9% | 1.73% (inactive) | -6.03% (inactive) | -8.35% (inactive) | -0.95% (inactive) | -2.61% (inactive) | 98.6% (inactive) | 0.11% (inactive) | 2.42% (inactive) | 
4 | CC(=O)c1cccc(NC(=O)CCNS(=O)(=O)c2cccc3nsnc23)c1 | 86% | 78% (inactive) | 86% (inactive) | 95.6% (inactive) | 106% (inactive) | 11.8% (inactive) | 94.5% | 106% | -6.58% (inactive) | 6.19% (inactive) | -5.2% (inactive) | -11% (inactive) | -2.11% (inactive) | 93.5% (inactive) | 1.73% (inactive) | 2% (inactive) | 
5 | Cc1noc(C)c1CSc1ccccc1C(=O)N1CCN(c2ccccc2)CC1 | 87% | 86% (inactive) | 87% (inactive) | 97.8% (inactive) | 82% (inactive) | -6.2% (inactive) | 88.2% | 82% | -4.46% (inactive) | 5.57% (inactive) | -11.9% (inactive) | -20% (inactive) | -2.25% (inactive) | 72.3% (inactive) | 3.5% (inactive) | 4.4% (inactive) | 
6 | COc1ccccc1N1CCN(c2cc(=O)n(Cc3ccc(F)cc3)c(=O)[nH]2)CC1 | 99% | 68.5% (inactive) | 99% (inactive) | 44.1% (inactive) | 12.1% (active) | -38% (inactive) | 50.1% | 12.1% | 0% (inactive) | 9.17% (inactive) | -0.995% (inactive) | 0.535% (inactive) | -5.11% (inactive) |  | 1.02% (inactive) | 2.69% (inactive) | 33.6% (inactive)
7 | Cc1ccc(-n2c3c(cc(C(=O)O)c2=O)C(=O)CC(C)(C)C3)cc1 | 98% | 82.5% (inactive) | 98% (inactive) | 111% (inactive) | 87.8% (inactive) | -3.07% (inactive) | 90.9% | 87.8% | -1.84% (inactive) | 0% (inactive) | -16.4% (inactive) | -5.83% (inactive) | -3.48% (inactive) | 100% (inactive) | 0.675% (inactive) | 4.71% (inactive) | 
8 | COC(=O)C1(C(F)(F)F)N=C2Sc3ccccc3N2C(N2CCOCC2)=N1 (stereo not given) | 91% | 89% (inactive) | 91% (inactive) | 81.5% (inactive) | 92.5% (inactive) | -0.935% (inactive) | 93.4% | 92.5% | -5.73% (inactive) | 5.17% (inactive) | -9.31% (inactive) | -10% (inactive) | -1.24% (inactive) | 53.8% (inactive) | 1.03% (inactive) | 2.93% (inactive) | 
9 | COc1ccccc1C(=O)NCCc1nc2ccccc2n1C | 118% | 83% (inactive) | 118% (inactive) | 119% (inactive) | 101% (inactive) | 5.79% (inactive) | 95% | 101% | -6.76% (inactive) | -3.67% (inactive) | -20.8% (inactive) | 0.505% (inactive) | 0.02% (inactive) |  | 2.54% (inactive) | 5.39% (inactive) | 105% (inactive)
10 | Cc1ccc(S(=O)(=O)N2CCOCC2)cc1C(=O)Nc1nc(-c2cccnc2)cs1 | 106% | 91% (inactive) | 106% (inactive) | 88.8% (inactive) | 103% (inactive) | 9% (inactive) | 94.3% | 103% | 0% (inactive) | -3.33% (inactive) | -14.2% (inactive) | -6.87% (inactive) | -1.69% (inactive) |  | 1.93% (inactive) | 3.11% (inactive) | 96.8% (inactive)
